In the library only some 1.2% were active in any assay of this set; here they are far more common.
GSH fluor: GSH bead compound fluorescence profile; GSH beads flow cytometry, compound fluorescence 488/530 nm; stronger effect = higher value; AID 1776; 190,000 tested, 0.25% active; fluorescence (KMESF) at 10 µM; in the data active = fluorescence above about 89;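 note: glutathione beads carrying GST-tagged Bcl family fusion proteins plus one bare bead set; values are compound well signal with DMSO vehicle wells as background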
RGS16-Gao HTS: regulators of human RGS16-Galphao interaction | O15492+P09471 | binding response (% of control), % at 10 µM | 220,000 tested, 0.38% active | bead-based flow cytometry RGS16-Galphao binding, fluorescence; actives lie on both sides;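 note: Galphao activated by GDP with aluminum fluoride before binding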
RGS7-Gao reg: human RGS7-Galphao interaction regulation. binding response (% of control), % at 10 µM. Multiplexed bead flow cytometry, RGS7-Galphao binding; actives lie on both sides. 220,000 tested, 0.35% active. P09471; in the data active = binding response below about 49% or above about 150%; inconclusive = no clear call, values can overlap the other calls; inactive = in between;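 note: fluorescent Galphao held in activated GDP-AlF4 state binding bead-coupled RGS7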
Target sequence (P09471 whole entry, looked up): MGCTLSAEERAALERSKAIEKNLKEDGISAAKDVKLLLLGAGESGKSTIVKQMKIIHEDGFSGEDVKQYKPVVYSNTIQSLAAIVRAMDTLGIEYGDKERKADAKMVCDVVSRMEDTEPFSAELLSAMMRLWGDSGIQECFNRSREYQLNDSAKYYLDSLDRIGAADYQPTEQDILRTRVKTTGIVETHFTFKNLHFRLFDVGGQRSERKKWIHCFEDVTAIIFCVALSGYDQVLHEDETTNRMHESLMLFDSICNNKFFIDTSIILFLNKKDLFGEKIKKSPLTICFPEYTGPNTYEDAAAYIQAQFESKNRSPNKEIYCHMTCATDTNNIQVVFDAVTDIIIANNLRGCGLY
RGS8-Gao: modulates binding of RGS8 to human Galphao. P09471. multiplexed bead flow cytometry; actives lie on both sides. response (percent of control binding), % at 10 µM. 220,000 tested, 0.34% active; in the data active = response below about 60% or above about 140%; inactive = in between;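 note: Galphao activated as the GDP aluminium fluoride complex binding bead-coupled RGS8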
RGS4-Gao reg: human RGS4-Galphao interaction regulation | binding response (% of control), % at 10 µM | AID 1415 | 220,000 tested, 0.33% active | Multiplexed bead flow cytometry, RGS4-Galphao binding; actives lie on both sides; in the data active = binding response below about 49% or above about 150%; inactive = in between;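 note: fluorescent Galphao activated with aluminum fluoride binding bead-coupled RGS4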
Avidin fluor: compound fluoresces at 488/530 nm on avidin beads. AID 1775. 220,000 tested, 0.38% active. compound fluorescence 488/530 nm, flow cytometry; stronger effect = higher value. fluorescence (KMESF) at 10 µM; in the data active = fluorescence above about 47
RGS-Gao: RGS4-Galphao interaction regulator (human); shares compounds with RGS16-Gao HTS; multiplexed bead flow cytometry, RGS–Galpha-o binding; AID 1504; 1,600 tested, 99% active; RGS4–Galpha-o binding response, % at 10 µM;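 note: fluorescently labeled Galpha-o bound to GDP with aluminium fluoride binding biotinylated RGS beads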
Target sequence (P09471 whole entry, looked up): as above
Target sequence (P49798 whole entry, looked up): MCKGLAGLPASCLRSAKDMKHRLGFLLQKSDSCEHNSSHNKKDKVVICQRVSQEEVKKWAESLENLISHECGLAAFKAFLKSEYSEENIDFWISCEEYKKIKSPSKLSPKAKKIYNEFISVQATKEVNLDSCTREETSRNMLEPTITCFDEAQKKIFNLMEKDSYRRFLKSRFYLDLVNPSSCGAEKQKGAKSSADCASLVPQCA
Avidin counter: biotin-avidin bead binding disruption counter-screen | shares compounds with RGS16-Gao HTS | streptavidin beads, fluorescein-biotin binding, flow cytometry | inhibition, % at 10 µM | 1,700 tested, under 10 active;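 active = inhibition above 50%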;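 note: median green fluorescence of gated singlet beads compared with DMSO control wells; 0% = DMSO wells and 100% = complete loss of bead fluorescence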
RGS8-Gao confirm: confirmation of regulators of human RGS8-Galphao interaction | shares compounds with RGS16-Gao HTS | bead-based flow cytometry RGS8-Galphao binding, fluorescence; actives lie on both sides | binding response (% of control), % at 10 µM | 1,700 tested, 3% active | AID 1836; in the data active = binding response below about 72% or above about 130%; inactive = in between;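 note: Galphao activated as GDP AlF4 complex before binding bead RGS8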
RGS7-Gao single: RGS7-Galphao interaction regulation, single point confirmation. shares compounds with RGS16-Gao HTS. bead-based flow cytometry RGS7-Galphao binding; actives lie on both sides. response (percent of control binding), % at 10 µM. 1,700 tested, 7.8% active; in the data active = response below about 75% or above about 130%; inactive = in between;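 note: fluorescent Galphao activated with GDP and aluminum fluoride binding bead-coupled RGS7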
RGS16-Gao single: RGS16-Galphao interaction regulation, single point confirmation; AID 1838; shares compounds with RGS16-Gao HTS; 1,700 tested, 4% active; response (% of control binding), % at 10 µM; bead-based flow cytometry, RGS16-Galphao binding; actives lie on both sides; in the data active = response below about 74% or above about 130%; inactive = in between;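 note: Galphao activated as the GDP aluminium fluoride complex binding bead-coupled RGS16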
RGS4-Gao confirm: confirmation of regulators of human RGS4-Galphao interaction; shares compounds with RGS16-Gao HTS; RGS4-Galphao binding, multiplexed bead flow cytometry; actives lie on both sides; binding response (% of control), % at 10 µM; 1,700 tested, 4% active; AID 1840; in the data active = binding response below about 74% or above about 130%; inactive = in between
RGS19-Gao conf: RGS19-Galphao interaction regulation, single point confirmation | shares compounds with RGS16-Gao HTS | bead-based flow cytometry RGS19-Galphao binding; actives lie on both sides | response (percent of control binding), % at 10 µM | 1,700 tested, 5% active; in the data active = response below about 50% or above about 160%; inactive = in between;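 note: 100% = no compound control and 0% = blank background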
Active calls of the source: *; ? = inconclusive; / = no result shown; [ ] = another dose, or the depositor's remark. Unless noted, the rule behind the calls is not given here.

SMILES	GSH fluor	RGS16-Gao HTS	RGS7-Gao reg	RGS8-Gao	RGS4-Gao reg	Avidin fluor	Avidin counter	RGS8-Gao confirm	RGS7-Gao single	RGS16-Gao single	RGS4-Gao confirm	RGS19-Gao conf	others
COc1ccc(-c2csc(NC(=O)c3ccc(OCC(=O)N4CCOCC4)c(OC)c3)n2)cc1OC	6	18*	93	81	97	8	1	100	100	102	102	96	RGS-Gao=97*
Cc1ccc(NC(=O)c2cccc(OCc3c(C)noc3C)c2)cc1	10	103	99	103	100	8	/	/	/	/	/	/
O=C(CCn1cccc1)Nc1ccc(OC(F)(F)F)cc1	8	101	96	98	99	14	/	/	/	/	/	/
CCO[C@H]1OC(C(=O)N2CCN(Cc3ccc4c(c3)OCO4)CC2)=C[C@@H](C2CC2)[C@@H]1CCCO	20	56	42*	67	51	3	-1	93	87	90	90	90	RGS-Gao=51*
O=C(Nc1cccc(Cl)c1)NC1(C(=O)NCc2cccs2)CCCCC1	25	97	232*[activator]	92	115	138*	-1	99	98	101	100	94	RGS-Gao=115*
C=CCn1c(C(CCCC)CC(C)O)n[nH]c1=S (stereo unspecified)	9	-9.0*	85	67	84	5	0	91	88	87	90	55	RGS-Gao=84*
COc1ccccc1NC(=O)Cn1cnc2c(nnn2-c2ccc(C)cc2)c1=O	10	98	154*[activator]	99	104	33	0	100	104	99	100	96	RGS-Gao=104*
NNc1nc2ccc(Cl)cc2s1	17	99	100	102	102	15	/	/	/	/	/	/
Cc1[nH]c2ccccc2c1SCC(=O)O	15	101	97	101	100	7	/	/	/	/	/	/
CC(=O)N1CCN(c2ccc([N+](=O)[O-])c(-n3nc(C)cc3C)c2)CC1	8	10	84	60*	79	1	-2	92	86	90	92	86	RGS-Gao=79*
CCCCC1(C)NC(=S)N2N1C(=S)NC2(C)CCCC (stereo unspecified)	/	102	?	103	102	7	/	/	/	/	/	/
NC(=S)NNC(=O)c1cccc(Br)c1	19	104	100	102	105	29	/	/	/	/	/	/
CCn1c(SCC(=O)Nc2nnc(C)s2)nnc1-c1ccncc1	16	/	/	/	/	/	-1	100	96	96	99	91
CC1(C)CC(NC(=O)c2ccccc2C(=O)NC2CC(C)(C)NC(C)(C)C2)CC(C)(C)N1	12	99	96	101	99	9	/	/	/	/	/	/
Cc1ccc(NC(=O)Nc2ccccc2CC[N+](=O)[O-])cc1	10	270	118	149*[activator]	117	21	0	103	101	102	102	94	RGS-Gao=117*
Cc1ccc(C(=O)NCC(=O)Nc2cccc(C(F)(F)F)c2)cc1	14	101	98	100	98	21	/	/	/	/	/	/
Cc1nc(N2CCCCC2)c(C#N)c(C)c1[N+](=O)[O-]	25	133	148	105	156*[activator]	16	0	102	97	101	96	103
COc1ccc(CNC(=O)C2CSC(c3ccc(OC)cc3)N2C(C)=O)cc1 (stereo unspecified)	28	82	217*[activator]	70	106	123*	-2	103	104	103	103	106	RGS-Gao=106*
Cc1ccc(OCCn2nc3ccccc3n2)c(C)c1	8	107	192*[activator]	96	121	154*	0	101	105	106	106	88	RGS-Gao=121*
Cc1ccc(NC(=O)Nc2cccs2)cc1	31	97	99	100	100	12	/	/	/	/	/	/
CCN(CC)CCCNC(=O)C1c2cc(OC)c(OC)cc2C(=O)N(C)C1c1cccs1 (stereo unspecified)	33	454	130	153*[activator]	153*[activator]	12	-1	105	98	110	103	103
O=C(Cn1c2ccccc2c(=O)c2ccccc21)N/N=C/c1cc([N+](=O)[O-])ccc1N1CCCCCC1	12	/	/	/	/	/	2	105	135*[activator]	140*[activator]	129*[activator]	384*[activator]
COC(=O)c1ccc(OCC(O)CN(CC(C)C)CC(C)C)cc1 (stereo unspecified)	28	262	110	132	116	6	/	/	/	/	/	/
COC(=O)Cc1ccc(NC(=S)NNC(=O)c2ccccc2Br)cc1	8	114	103	104	104	3	/	/	/	/	/	/
O=C(Nc1ccc2c(c1)OCO2)N1CCN(c2ccccc2Cl)CC1	14	100	99	100	103	14	/	/	/	/	/	/
CCOc1ccc(CCNC(=O)c2[nH]c(C)c(C(C)=O)c2C)cc1OCC	10	/	/	/	/	/	3	101	96	99	98	91
CC1CCCC(C)N1C(=O)CN1C(=O)C(C)(C)Oc2ccc(C(=O)NC3CCCCC3)cc21 (stereo unspecified)	54	3	91	/	108	4	-1	100	101	101	98	92
CCOC(=O)c1c(N2C(=O)CC(Sc3ccccc3C(=O)O)C2=O)sc2c1CCCC2 (stereo unspecified)	13	97	94	97	101	12	/	/	/	/	/	/
O=C1C2CC=CCC2C(=O)N1Cc1nnc(-c2ccc(Cl)cc2)o1 (stereo unspecified)	15	100	?	100	99	10	/	/	/	/	/	/
O=C(COC(=O)c1cc([N+](=O)[O-])ccc1NCCO)c1ccccc1	12	16	82	75	82	7	/	/	/	/	/	/

High-throughput results as filed in PubChem BioAssay.
